Data reported in the supplement of paper PMC3334620.
Over roughly 33,000 sequences, “E-score (-0.5 to 0.5)” has its median near -0.035; the highest 2% begin near 0.34. The sample holds the highest values, similar sequences and a random draw of the others, so the mix is not that of the screen.

Molecular target: T1, Mot3 (UniProt P54785)
T1 sequence: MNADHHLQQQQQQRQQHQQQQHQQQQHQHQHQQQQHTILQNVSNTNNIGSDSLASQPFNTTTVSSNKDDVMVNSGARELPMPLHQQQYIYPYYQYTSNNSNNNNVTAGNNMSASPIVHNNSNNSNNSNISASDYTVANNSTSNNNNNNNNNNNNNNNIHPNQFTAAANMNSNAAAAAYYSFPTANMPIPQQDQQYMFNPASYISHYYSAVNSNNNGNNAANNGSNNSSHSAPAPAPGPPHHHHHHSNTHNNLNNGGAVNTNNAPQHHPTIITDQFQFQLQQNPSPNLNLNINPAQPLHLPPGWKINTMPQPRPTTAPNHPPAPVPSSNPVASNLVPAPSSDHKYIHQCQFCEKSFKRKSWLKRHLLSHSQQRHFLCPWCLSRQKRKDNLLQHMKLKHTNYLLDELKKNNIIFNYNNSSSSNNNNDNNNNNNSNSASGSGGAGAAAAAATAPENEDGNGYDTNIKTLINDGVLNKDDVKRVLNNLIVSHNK
Test: PBM E-score (8-mer binding enrichment) (E-score (-0.5 to 0.5)); higher = stronger / more preferred TF binding
Details: protein concentration: 200 nM; construct: GST-full length
Description: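 Universal 'all 10-mer' protein binding microarrays (Agilent AMADID 015681) probed with GST-tagged S. cerevisiae TFs (full-length or DBD) made by in vitro transcription/translation (PURExpress), about 100-200 nM. Bound TF was detected with fluorescent anti-GST. Each ungapped 8-mer (which stands for itself and its reverse complement) is scored by the PBM enrichment score (E-score), a modified Wilcoxon-Mann-Whitney statistic from -0.5 to +0.5, computed with the Universal PBM Analysis Suite. Scale: above 0.35 generally sequence-specific binding.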

Sequence	PBM E-score
AAGGCAGC	0.276
CCTACTCA	-0.046
CGGCACTC	-0.251
GTGGCGCA	-0.0264
CGGAAACC	-0.352
AAGTGCCA	0.0649
ATCAGATC	-0.196
CCCCACAA	-0.0534
TAGTTCCA	0.00515
TTAAGGAA	0.398
CTTAAGCA	0.104
ATCCAGCG	-0.127
CTAGGCGA	-0.178
AACAGGAG	0.0835
TGCAGTAA	0.0245
ACATTACG	0.271
TCGACTAA	-0.0673
AAACAGCG	0.0286
AGTGCCGG	0.0259
GCTGTAAA	0.25
GCGTAGAA	0.232
GGTTCCAA	-0.208
TGCTAAAA	0.0711
ATATTACA	0.332
ACAGGCGC	0.371

Sequence	PBM E-score
GGTAGGTA	0.269
CCTGTCGC	-0.046
CGCATGTA	0.356
ATGCTATG	0.19
AATGCCTC	-0.0227
ACGCTCAG	-0.226
ACGGCCTA	-0.0205
CGTGTTAC	0.308
GGCACGCA	0.348
ACCTGATA	0.203
GCTACTCA	-0.175
CAGTTAGC	-0.274
AGCGTGCG	-0.185
ATTGCCAC	-0.0828
ACAACACA	0.337
CACATACA	0.239
AAGGCAGT	-0.0323
CACAACAC	0.302
CCGGATGC	-0.24
CAAGGCTC	0.0281
ACACATGG	0.144
CTAGGAAC	0.372
AACGACCG	-0.163
ATGTAACA	0.373
GGGAACCC	-0.279

Sequence	PBM E-score
ATGGCAAC	-0.0341
GCTGTGAC	-0.128
ATAACATG	0.36
CAAGGGGC	-0.148
GCGCTCGA	-0.00313
TGAAGTCA	0.0305
TACCAATA	-0.253
GAGAAGGC	0.258
GTAGGCTA	0.226
GGATGTTA	0.172
AGAAAGAG	-0.195
CAATGAGG	-0.197
GCTGTCGA	-0.12
CCGGAAAG	-0.215
CATGTAGA	0.39
GGGAAAAC	-0.195
GTGAGGCA	0.353
CGGCACCC	-0.126
AGGAAGCC	-0.161
CGAGAGAG	-0.145
TGGTACCA	-0.0506
CTTAACAC	0.333
CTATGTAC	0.378
ACTGCGGC	-0.227
TAGGCTCA	0.109

Sequence	PBM E-score
CGGCAACC	-0.0847
ATTTACAA	0.363
AACTACCG	-0.0555
GGGAAGCA	-0.178
GGGTAAGA	-0.146
AATAGGAA	0.415
CGAGGCAA	0.318
AAGTTAAA	0.219
ACAAGGCG	0.109
CGTATTTC	0.215
CGTAGCCC	-0.0561
CTGAACCA	0.0648
ACACACGG	0.182
AAAACTCA	0.0802
CGCAGGTC	0.0458
CTGCAAGA	0.0551
AATTTCCC	-0.164
AGGGAACC	0.00909
GAGCGCTC	-0.331
ACACGCTC	0.305
TAGGCAAA	0.48
GTGTAGAA	0.364
TAACAGAA	0.227
ATTTCCAA	0.0549
CTACATGA	0.361

Sequence	PBM E-score
ACACGCTA	0.356
ATTTTCAA	0.12
GCCCGGTA	-0.0651
GGAGGCCC	-0.266
AATAAGTA	0.124
AGGCATCG	0.404
CCCGTGGA	-0.314
CTTAGAAA	0.11
CAACATGC	0.345
AGCTGGAA	-0.29
GTAGGCAA	0.49
AAAAGGCT	0.0632
GCTAGGCC	-0.374
ATGTATAA	0.256
AGAAGGTA	0.347
TACTGAGA	-0.0385
CCGCCTTC	-0.226
AAATGTAC	0.227
AGTGATAG	0.0766
GACAGGTA	0.25
AGCAGGTA	0.328
ACCATGTG	0.0765
TACGAACA	0.18
GGGTAATA	0.17
GATTACAA	0.359

Sequence	PBM E-score
GGTGTAAC	0.164
ATAGGATA	0.00177
CTTATGTC	0.0522
AGCTATGC	-0.0718
AAGGTAGA	-0.0631
ATTTAACC	0.0628
CTACCTTA	0.0561
CGCTCATA	-0.225
CTATGAAC	0.2
CCTATGTA	0.348
CCTGACCG	-0.159
CCGGTCAG	-0.335
ATCTACAG	0.0501
ACGAAAGG	0.153
ACCTCTCC	-0.144
GGTCCTTA	-0.152
CTATTACA	0.378
CAGGCTCA	0.392
CTCATGTA	0.359
CGCACCTA	-0.125
GTGGCCTA	0.0303
ACAGGTAT	0.194
AAAGGAGA	-0.0548
CGTGCCCC	0.00946
AGGTACCA	0.361

Sequence	PBM E-score
CTGAGCCC	-0.191
ACAACTGG	-0.229
CAAGGTAG	0.0907
CAACTGAA	0.0709
GGTGTGTA	0.335
AACATAGA	0.2
GTCAGAGA	-0.242
AATACGCG	0.354
AGACTGTA	-0.109
GACCTCAC	-0.243
GAGACTCA	-0.251
CAAGGAAC	0.43
GCATTACA	0.35
GAAGCTAC	-0.0982
CTCCAAAA	-0.179
AGGCATCC	0.384
GACACGAC	0.31
CAGACAAC	0.00587
ACATTACA	0.357
CGAAGGCG	0.193
AAAGGAAT	-0.0306
AAAGTGTG	0.0664
